According to PubChem BioAssay (EPA / NIEHS):
The source made the active and inactive calls. Rule for the calls: active = hit-call score of the fitted dose curve at least 0.9, where 1 is the maximum; inactive = score below 0.9.

Experiment: ATG_TAL_CIS: Attagene CIS-FACTORIAL HepG2 Assay for human TAL Basal Promoter (AID 2282966);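 note: background control endpoint measuring basal TAL promoter reporter mRNA not a specific factor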
Details: HepG2 Attagene cis-factorial TAL promoter reporter; actives raise or lower the signal
How it was run: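 RT-PCR plus capillary electrophoresis quantifies reporter mRNA induction in transiently transfected HepG2 cells after 24 h chemical treatment. DMSO serves as negative control and baseline for bidirectional fitting.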

SMILES | outcome
COC(=O)Nc1nc2ccccc2[nH]1 | inactive
Cc1cc(N=Nc2ccccc2C)ccc1N | inactive
Clc1ccc(C(c2ccc(Cl)cc2)C(Cl)Cl)cc1 | inactive
O=Cc1ccco1 | inactive
c1ccc(NNc2ccccc2)cc1 | inactive
CC(C)COC(=O)c1ccccc1C(=O)OCC(C)C | inactive
[As]#[In] | inactive
CN(C)C(=O)Nc1ccc(Cl)cc1 | inactive
CCC(C)c1ccc(O)cc1 (centres undefined) | inactive
ClCCOCCCl | inactive
c1ccc(N=Nc2ccccc2)cc1 | inactive
O=P(OCCCl)(OCCCl)OCCCl | inactive
c1ccc2c(c1)-c1cccc3cccc-2c13 | inactive
CCCSC(=O)N(CCC)CCC | inactive
COP(=S)(OC)SCN1C(=O)c2ccccc2C1=O | inactive
O=[N+]([O-])c1ccc(Oc2ccc(Cl)cc2Cl)cc1 | inactive
CC(C)(C)C(O)(CCc1ccc(Cl)cc1)Cn1cncn1 (centres undefined) | inactive
CN(C)[C@@H]1C(=O)C(C(N)=O)=C(O)[C@@]2(O)C(=O)C3=C(O)c4c(O)cccc4[C@@](C)(O)[C@H]3C[C@@H]12 | inactive
O=[N+]([O-])C(Br)(CO)CO | inactive
N#CC(Br)Br | inactive
CCNS(=O)(=O)C(F)(F)C(F)(F)C(F)(F)C(F)(F)C(F)(F)C(F)(F)C(F)(F)C(F)(F)F | inactive
CN(C)c1ccc(C(=O)c2ccc(N(C)C)cc2)cc1 | inactive
Cc1ccc(N=C=O)cc1N=C=O | inactive
C[N+](C)(C)CC1CO1 (centres undefined) | inactive
CC(C)N(Cc1ccccc1)C(=O)C(C)(C)C | inactive
Cc1ccc([N+](=O)[O-])cc1 | inactive
Nc1ccc(Oc2ccc(N)cc2)cc1 | inactive
ClC1=C(Cl)C2(Cl)C3C(Cl)C=CC3C1(Cl)C2(Cl)Cl (centres undefined) | inactive

Experiment: ATG_TGFb_CIS: Attagene CIS-FACTORIAL HepG2 Assay for human Transforming Growth Factor (TGF) (AID 2282967)
Details: HepG2 Attagene CIS TGFb reporter, mRNA transcription; actives raise or lower the signal
How it was run: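 Transcript-level reporter readout: HepG2 transfectants, 24 h exposure, RNA to cDNA, reporter-specific PCR, fluorescent primer extension, capillary sizing against ROX standards. Gain- or loss-of-signal relative to DMSO.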

SMILES | outcome
O=Cc1ccco1 | inactive
c1ccc(NNc2ccccc2)cc1 | inactive
CC(C)COC(=O)c1ccccc1C(=O)OCC(C)C | inactive
[As]#[In] | inactive
CN(C)C(=O)Nc1ccc(Cl)cc1 | inactive
CCC(C)c1ccc(O)cc1 (centres undefined) | inactive
ClCCOCCCl | inactive
COP(=S)(OC)SCN1C(=O)c2ccccc2C1=O | inactive
CC(C)(C)C(O)(CCc1ccc(Cl)cc1)Cn1cncn1 (centres undefined) | inactive
CN(C)[C@@H]1C(=O)C(C(N)=O)=C(O)[C@@]2(O)C(=O)C3=C(O)c4c(O)cccc4[C@@](C)(O)[C@H]3C[C@@H]12 | inactive
N#CC(Br)Br | inactive
CN(C)c1ccc(C(=O)c2ccc(N(C)C)cc2)cc1 | inactive
Cc1ccc(N=C=O)cc1N=C=O | inactive
C[N+](C)(C)CC1CO1 (centres undefined) | inactive
Nc1ccc(Oc2ccc(N)cc2)cc1 | inactive
ClC1=C(Cl)C2(Cl)C3C(Cl)C=CC3C1(Cl)C2(Cl)Cl (centres undefined) | inactive
